Source: PubChem BioAssay (Broad Institute)
A selection follows.
aSyn 5UTR act: Activators via SNCA 5'UTR binding, MLPCN; alpha-synuclein 5'UTR reporter, activators screen; activity score, % (tested at 7.5 µM), hits read low; 300,000 tested, 7.1% active; AID 1814; in the data active = activity score below about -60%
Large screens that a line does not name were inactive.

O=C(NCc1cccnc1)c1ccc(-c2ccccc2[N+](=O)[O-])o1	aSyn 5UTR act -64
COc1ccc(NC(=O)C(=O)NCC(c2ccco2)N2CCc3ccccc32)cc1 (stereo not drawn)	none
O=C(c1ccc(S(=O)(=O)c2ccccc2Cl)c([N+](=O)[O-])c1)N1CCCCCC1	aSyn 5UTR act -98
Cc1csc(NC(=O)c2cn3ccccc3n2)n1	none
Cc1ccc(C(=O)O/N=C(\N)c2ccccn2)c(C)c1	none
Cc1cccc(-c2nc(=S)c3c(o2)CCCC3)c1	aSyn 5UTR act -132.6
O=C(NNC(=O)c1cccc2ccccc12)c1ccc2c(c1)OCO2	aSyn 5UTR act -94
Nc1ccc2oc3ccc(N)cc3c(=O)c2c1	aSyn 5UTR act -103
Cc1ccc(NC(=O)Nc2ccc3c(c2)OCO3)nc1	aSyn 5UTR act -193.1
CCCCn1nnc(NC(=O)c2ccc(-c3ccccc3)cc2)n1	aSyn 5UTR act -129
CCOc1ccc(C(=O)c2ccc(OCC)c(N)c2)cc1N	aSyn 5UTR act -70
Cc1cc(N/N=C/c2ccc3c(c2)OCO3)nc2ccccc12	aSyn 5UTR act -180
CC(=O)Nc1nc(COc2ccc3ccccc3c2)cs1	aSyn 5UTR act -148
CCN(CC)C(=O)CSc1nnc(-c2ccccc2)o1	aSyn 5UTR act -137.4
N/C(=N\OC(=O)c1cccnc1)c1ccccc1Cl	aSyn 5UTR act -69
Clc1ccccc1-c1ncc2ccccn12	aSyn 5UTR act -98
O=[N+]([O-])c1cccc(/C([O-])=C(/C(=S)Nc2ccccc2)[n+]2ccccc2)c1	aSyn 5UTR act -105.0
CC(=O)Nc1ccc(N=Nc2ccc(O)cc2)cc1	aSyn 5UTR act -87
COc1ccc(-c2nc3ccccc3n2OC(C)C(=O)O)cc1 (stereo not drawn)	aSyn 5UTR act -196
CC(C)Cn1c(/C=N/Nc2nc3ccccc3[nH]2)nc2ccccc21	aSyn 5UTR act -337
CC(C)(C)c1ccc(OCCCC(=O)Nc2ccc(S(N)(=O)=O)cc2)cc1	aSyn 5UTR act -146
CCOc1ccc(S(=O)(=O)N/N=C2/CC(c3ccccc3)Oc3ccccc32)cc1 (stereo not drawn)	aSyn 5UTR act -66
Cc1ccc(-c2nc(C)c(C(=O)O)s2)cc1	aSyn 5UTR act -208
COc1ccc(N(CC(=O)Nc2cc(Cl)ccc2OC)S(=O)(=O)c2c(C)noc2C)cc1	none
O=C(/C=C/c1cccc(Cl)c1)Nc1ccncc1	aSyn 5UTR act -112
CCC(=O)Nc1nc2ccccc2n1Cc1ccc(C)cc1	none
CCn1c(C)nc2cc(C(=O)N/N=C(\C)c3ccccc3O)ccc21	aSyn 5UTR act -143
COc1cccc(NC(=O)c2nnn(CCc3ccccc3)c2N)c1	aSyn 5UTR act -127
COc1ccc(NC(=S)N2CCc3ccccc3C2)cc1	aSyn 5UTR act -82
CS/C(N)=N/N=C/c1ccc2c(c1)OCO2	aSyn 5UTR act -119.4
COc1cc(OC)cc(C(=O)Nc2nc3ccc(S(C)(=O)=O)cc3s2)c1	aSyn 5UTR act -149
O=[N+]([O-])c1ccc(-c2cn3ccccc3n2)cc1	aSyn 5UTR act -148
Nc1nc2c(s1)CCc1c-2cnn1-c1ccccc1	aSyn 5UTR act -80
CCc1nnc(NC(=O)C2Cc3ccccc3CN2S(=O)(=O)c2ccc(C)cc2)s1 (stereo not drawn)	aSyn 5UTR act -81
Cc1cccc(C(=O)O/N=C(\N)c2cccc([N+](=O)[O-])c2)c1	aSyn 5UTR act -157
Fc1ccc(-n2nnc(-c3ccnc4ccccc34)n2)cc1	aSyn 5UTR act -153.5
S=c1[nH]nc(-c2cc3c(s2)-c2ccccc2CC3)o1	aSyn 5UTR act -123.5
O=C(Nc1ccccc1)c1ccc(-c2ccc([N+](=O)[O-])cc2)o1	aSyn 5UTR act -98
Cc1ccc(Nc2ncnc3nc[nH]c23)cc1Cl	aSyn 5UTR act -146
ClC1=C(Cl)C(Cl)=C(Cl)C1=C/C=C/c1ccccc1	none
Brc1ccc(-c2noc(CCc3ccccc3)n2)cc1	aSyn 5UTR act -84
Cc1ccc(C(=O)Nc2ccc(Br)c(C(F)(F)F)c2)cc1	aSyn 5UTR act -211.7
Cc1n[nH]c(=S)n1/N=C/c1ccc(OCc2ccc(Cl)cc2Cl)cc1	aSyn 5UTR act -82
Cc1ccc(-c2nc3ncccc3o2)cc1NC(=O)c1ccc([N+](=O)[O-])o1	aSyn 5UTR act -511.0
COc1ccc2nc(NC(=O)CSc3nnc(-c4ccoc4C)n3C)sc2c1	aSyn 5UTR act -134
CN=c1sc(C(=O)Nc2cccc(Cl)c2)cc(=O)n1C	aSyn 5UTR act -139.7
O=C(/C=C/c1cccnc1)c1cccc(O)c1	aSyn 5UTR act -88
O=C(CSc1nc2ccccc2[nH]1)c1ccco1	aSyn 5UTR act -127
Cc1csc(NC(=O)c2cccn2C)n1	aSyn 5UTR act -128
CC(C)CC(NC(=O)C1CCC(C)CC1)C(=O)Nc1ccc2c(c1)OCCO2 (stereo not drawn)	aSyn 5UTR act -62
O=C(Nc1ccc2c(c1)OCO2)Nc1ccc(Cl)cc1Cl	aSyn 5UTR act -112
